Test results from PubChem BioAssay (Tox21).
Results filed as inconclusive are left out. Calls of active or inactive are those of the source. Unless noted, calls come from the whole dose curve; as a rule, active = well fitted curve in the direction sought with a large enough effect in the repeat runs; inconclusive = weak or mixed curves; inactive = no such curve, though single readings can be large; an effect the other way counts as inactive or inconclusive.

Experiments:
[1] = qHTS assay to identify small molecule agonists of the hypoxia (HIF-1) signaling pathway - cell viability counter screen (AID 1224844; calls by dose curve; note: nearly all actives have a fitted effect of over 50% in size)
Outline: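 Cytotoxicity was measured in parallel with the HRE-driven beta-lactamase readout: after 17 hrs of compound exposure at 37C, HRE-bla ME-180 cells received CellTiter-Glo and luminescence was recorded 30 min later.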

[2] = qHTS assay to identify small molecule agonists of H2AX (AID 1224845; active = well fitted activation curve with a large enough effect in the signal ratio in the repeat runs, not every such curve was filed as active; the % refers to the signal ratio)
Outline: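 Wild-type CHO-K1 cells, plated overnight, exposed 3hr at 37C to 15 concentrations (0.76% DMSO final). Lysed, then HTRF anti-pH2AX (S139) cryptate and anti-H2AX-d2 antibodies, 24 hr room temperature; 665/620 nm emission read.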

[3] = qHTS assay to identify small molecule agonists of the hypoxia (HIF-1) signaling pathway (AID 1224846; active = well fitted activation curve with a large enough effect in the signal ratio in the repeat runs, not every such curve was filed as active; the % refers to the signal ratio)
Outline: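 Compounds from the Tox21 10K library, dissolved in DMSO, are tested for induction of a hypoxia response element–controlled beta-lactamase reporter in ME-180 cells. Exposure lasts 17 hrs at 37C after a 5 hr settling period, followed by CCF4-AM FRET substrate.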

[4] = qHTS assay to identify small molecule agonists of H2AX - cell viability counter screen (AID 1224847; calls by dose curve; note: top concentration of the series differs between compounds; nearly all actives have a fitted effect of over 30% in size)
Outline: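 For this counter screen, overnight-attached CHO-K1 cells received test compounds (15 concentrations, 0.76% DMSO final); 3 hr later at 37C, CellTiter-Glo reagent was added and luminescence recorded after 30 min at room temperature.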

[5] = qHTS RealTime-Glo MT Cell Viability Assay in HepG2 cells - 24 hour (AID 1224867); note: nearly all actives have a fitted effect of over 50% in size
Outline: (§1)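 HepG2 cells (600/well) were dispensed with RealTime-Glo reagents, incubated 5 h at 37 °C, then treated with compounds in DMSO for up to 40 h. Nonlytic NanoLuc luminescence reflecting viable cells was read at each stated time point.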

[6] = qHTS RealTime-Glo MT Cell Viability Assay in HEK293 cells - 32 hour (AID 1224868); note: nearly all actives have a fitted effect of over 50% in size; note: potency is the fitted concentration of half-maximal effect; for activity change, negative = cytotoxic: top concentration of the series differs between compounds
Outline: (§2)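 HEK293 cells seeded with NanoLuc/prosubstrate reagent, rested 5 h at 37 C, then dosed and kept at 37 C up to 40 h. Nonlytic real-time luminescence from viable cells read at 0, 8, 16, 24, 32 and 40 h.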

[7] = qHTS RealTime-Glo MT Cell Viability Assay in HepG2 cells - 40 hour (AID 1224870); note: nearly all actives have a fitted effect of over 50% in size
Outline: (§3)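 HepG2 cells (600/well) mixed with RealTime-Glo MT reagent, settled 5 h at 37 C/5% CO2 before compound addition. Nonlytic NanoLuc luminescence from viable-cell prosubstrate reduction read repeatedly during 40 h treatment at 37 C.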

[8] = qHTS RealTime-Glo MT Cell Viability Assay in HEK293 cells - 16 hour (AID 1224872); note: nearly all actives have a fitted effect of over 50% in size; note: potency is the fitted concentration of half-maximal effect; for activity change, negative = cytotoxicity: top concentration of the series differs between compounds
Outline: as §2

[9] = qHTS RealTime-Glo MT Cell Viability Assay in HepG2 cells - 8 hour (AID 1224873); note: nearly all actives have a fitted effect of over 55% in size
Outline: as §3

[10] = qHTS RealTime-Glo MT Cell Viability Assay in HEK293 cells - 40 hour (AID 1224874); conditions: RealTime-Glo luminescence; max response: hits give low values; note: nearly all actives have a fitted effect of over 50% in size; note: potency is the fitted concentration of half-maximal effect
Outline: (§4)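 Real-time viability in HEK293: signal arises when living cells convert a prosubstrate for NanoLuc in the medium, so luminescence tracks viable cell number. Compound (23 nL, DMSO) added 5 h post-seeding; kinetic reads at 0–40 h, 37 C.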

[11] = A CellTox Green Cytotoxicity Assay to monitor cytotoxicity in HepG2 cells - 16 hour (AID 1224876); note: nearly all actives have a fitted effect of over 45% in size; note: potency is the fitted concentration of half-maximal effect
Outline: (§5)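 Cells and non-lytic dye reagent are dispensed together (600 HepG2 cells/well) and incubated 5 h before DMSO compound transfer. Kinetic fluorescence is then recorded in the same wells during 40 h at 37 C.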

[12] = qHTS RealTime-Glo MT Cell Viability Assay in HepG2 cells - 32 hour (AID 1224877); note: nearly all actives have a fitted effect of over 55% in size
Outline: as §1

[13] = A CellTox Green Cytotoxicity Assay to monitor cytotoxicity in HepG2 cells - 24 hour (AID 1224878); note: nearly all actives have a fitted effect of over 45% in size; note: potency is the fitted concentration of half-maximal effect
Outline: as §5

[14] = A CellTox Green Cytotoxicity Assay to monitor cytotoxicity in HepG2 cells - 40 hour (AID 1224879); note: nearly all actives have a fitted effect of over 40% in size; note: potency is the fitted concentration of half-maximal effect
Outline: as §5

[15] = qHTS RealTime-Glo MT Cell Viability Assay in HEK293 cells - 0 hour (AID 1224880); note: top concentration of the series differs between compounds; nearly all actives have a fitted effect of over 45% in size
Outline: as §4

[16] = A CellTox Green Cytotoxicity Assay to monitor cytotoxicity in HEK293 cells - 0 hour (AID 1224869); note: nearly all actives have a fitted effect of over 50% in size
Outline: (§6)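 Cells (HEK293, 600/well) and dye reagent are dispensed together. After 5 h at 37 C, 23 nL compound is pinned in. Plates stay at 37 C for 40 h with fluorescence read at 0h, 8h, 16h, 24h, 32h and 40h.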

[17] = A CellTox Green Cytotoxicity Assay to monitor cytotoxicity in HEK293 cells - 40 hour (AID 1224871); note: nearly all actives have a fitted effect of over 45% in size; note: potency is the fitted concentration of half-maximal effect
Outline: as §6

[18] = A CellTox Green Cytotoxicity Assay to monitor cytotoxicity in HEK293 cells - 24 hour (AID 1224875); note: nearly all actives have a fitted effect of over 45% in size; note: potency is the fitted concentration of half-maximal effect
Outline: as §6

[19] = qHTS assay to identify small molecule antagonists of the estrogen related receptor (ERR) signaling pathway from Tox21 library (AID 1224848); note: nearly all actives have a fitted effect of over 50% in size
Outline: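 Compounds dissolved in DMSO are pin-transferred onto ERR reporter cells (2,000 per well) that have settled for 6 h at 37 C. Plates then incubate 18 h at 37 C before ONE-Glo luciferase reagent and a luminescence read 30 min later.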

[20] = qHTS assay to identify small molecule agonists of the estrogen related receptor (ERR) signaling pathway from Tox21 library (AID 1224849; calls by dose curve; note: nearly all actives have a fitted effect of over 15% in size); conditions: ERR reporter cell line, ONE-Glo luciferase, 18 h; at 92.4 µM (top of the series) unless noted
Outline: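 Cells carrying the ERR reporter were plated and allowed to settle for 6 h, exposed to library compounds for 18 h at 37 C, then lysed with ONE-Glo and luminescence measured.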
% is set by controls: 0 for no effect and ±100 for the full control effect.

CN(C)c1ccc(/C=C/c2ccc([N+](=O)[O-])cc2)cc1
inactive: activity change, negative = cytotoxicity [1] -6.06% [at 6.97 µM] | activation (H2AX phosphorylation) [2] -1.3% [at 14 µM] | activation [3] -1.48% [at 7.01 µM] | activity change, negative = cytotoxicity [4] -2.45% [at 14 µM] | activity change, negative = cytotoxicity [5] -7.57% [at 6.97 µM] | activity change, negative = cytotoxic [6] -5.7% [at 6.97 µM] | activity change, negative = cytotoxic [7] -1.99% [at 6.97 µM] | activity change, negative = cytotoxicity [8] -4.94% [at 6.97 µM] | viability change, negative = cytotoxic [9] -4.05% [at 6.97 µM] | max response [10] -4.38% | cytotoxicity increase [11] 19.5% [at 6.97 µM] | activity change, negative = cytotoxic [12] -4.75% [at 6.97 µM] | cytotoxicity [13] 17.5% [at 6.97 µM] | cytotoxicity increase [14] 16.3% [at 6.97 µM] | activity change, negative = cytotoxicity [15] -5.79% [at 6.97 µM]

Cc1cccc(Nc2ccccc2)c1
inactive: Potency [1] | Potency [2] | Potency [3] | Potency [5] | Potency [6] | Potency [16] | Potency [7] | max response [10] -10.8% | Potency [12] | Potency [15]
active: Potency [17] 34.7 µM | Potency [18] 38.9 µM | Potency [11] 43.6 µM | Potency [13] 38.9 µM

O=[N+]([O-])c1ccc2[nH]ncc2c1
inactive: Potency [1] | Potency [2] | Potency [3] | Potency [4] | Potency [6] | Potency [16] | Potency [7] | Potency [17] | Potency [8] | max response [10] -13.3% | Potency [18] | Potency [11] | Potency [12] | Potency [13] | Potency [14] | Potency [15]

COc1cc2nc(Cl)nc(N)c2cc1OC
inactive: Potency [1] | Potency [2] | Potency [3] | Potency [4] | Potency [5] | Potency [7] | Potency [17] | Potency [9] | Potency [18] | Potency [11] | Potency [12] | Potency [13] | Potency [15]

CCn1cc(C(=O)O)c(=O)c2cnc(N3CCNCC3)nc21
inactive: Potency [1] | Potency [2] | Potency [4] | Potency [19] | Potency [5] | Potency [6] | Potency [7] | Potency [17] | Potency [8] | Potency [9] | max response [10] 6.48% | Potency [18] | Potency [11] | Potency [12] | Potency [13] | Potency [14] | Potency [15]

CC[N+]1(CC)CCC(=C(c2ccccc2)c2ccccc2)C1C (stereo not drawn)
inactive: Potency [1] | Potency [2] | Potency [3] | Potency [4] | Potency [5] | Potency [16] | Potency [7] | Potency [17] | Potency [8] | Potency [18] | Potency [11] | Potency [12] | Potency [13] | Potency [15]

CC(=O)c1cccc([N+](=O)[O-])c1
inactive: Potency [1] | Potency [2] | Potency [3] | Potency [4] | Potency [5] | Potency [6] | Potency [7] | Potency [17] | Potency [8] | max response [10] 3.17% | Potency [18] | Potency [11] | Potency [12] | Potency [13] | Potency [14] | Potency [15]

O=C(O)CC(=O)C(=O)O
inactive: Potency [1] | Potency [2] | Potency [3] | Potency [4] | Potency [6] | Potency [16] | Potency [7] | Potency [17] | Potency [8] | Potency [9] | max response [10] -2.18% | Potency [18] | Potency [11] | Potency [12] | Potency [13] | Potency [14] | Potency [15]

C=C1[C@H]2CC[C@@H]3[C@H]2C(C)(C)CCC[C@]13C
inactive: Potency [1] | Potency [2] | Potency [3] | Potency [4] | Potency [5] | Potency [6] | Potency [7] | Potency [17] | Potency [8] | Potency [9] | max response [10] -2.59% | Potency [18] | Potency [11] | Potency [12] | Potency [13] | Potency [15]

OC(CN1CCC(Cc2ccc(F)cc2)CC1)c1ccc(Cl)cc1 (stereo not drawn)
inactive: Potency [1] | Potency [2] | Potency [3] | Potency [16]
active: Potency [6] 10.7 µM | Potency [17] 21.3 µM | Potency [8] 9.52 µM | Potency [10] 9.52 µM | Potency [13] 21.3 µM | Potency [14] 23.9 µM

S=C([S-])NCCNC(=S)[S-].[Mn+2]
inactive: Potency [1] | Potency [2] | Potency [3] | Potency [4] | Potency [5] | Potency [16] | Potency [7] | Potency [17] | Potency [9] | Potency [18] | Potency [11] | Potency [12] | Potency [13] | Potency [14] | Potency [15]

O=P(O)(OCc1ccccc1)OCc1ccccc1
inactive: Potency [1] | Potency [2] | Potency [3] | Potency [4] | Potency [5] | Potency [6] | Potency [7] | Potency [17] | Potency [8] | Potency [9] | max response [10] 2.99% | Potency [18] | Potency [11] | Potency [12] | Potency [13] | Potency [14] | Potency [15]

O=C1CCCCCCCCCCCC(=O)OCCO1
active: Potency [17] 54.9 µM
inactive: Potency [1] | Potency [2] | Potency [3] | Potency [19] | activity change, positive = activation [20] 1.67% | Potency [5] | Potency [6] | Potency [16] | Potency [7] | Potency [8] | Potency [9] | max response [10] -16% | Potency [18] | Potency [11] | Potency [12] | Potency [15]

COc1ccnc(CS(=O)c2nc3ccc(OC(F)F)cc3[nH]2)c1OC (stereo not drawn)
inactive: Potency [1] | Potency [2] | Potency [3] | Potency [4] | Potency [5] | Potency [6] | Potency [17] | Potency [8] | Potency [9] | max response [10] -16.2% | Potency [18] | Potency [11] | Potency [12] | Potency [13] | Potency [14] | Potency [15]
